TTR transcr act = TTR transcription activators in neuroblastoma reporter cells, primary screen, cell-based, luminescence, SH-SY5Y, TTR promoter Gaussia luciferase | 100% = recombinant luciferase protein wells | activation, % at 16.7 µM | hit rate 1.3% among 92,000 | AID 1117267, 2014;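 active = activation above the mean of all tested compounds plus 3 SD, cut at about 9.5% in these data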;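 note: cells exposed to compounds for one day before reading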
HuH7 TTR inh = TTR promoter reporter inhibitors in hepatoma cells, counter-screen for TTR transcription activator project, cell-based, luminescence, HuH7 hepatoma; shares compounds with TTR transcr act; HuH7 TTR promoter-Gaussia luciferase reporter; inhibition, % at 16.7 µM; hit rate 4% among 1,100;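 active = average inhibition above the solvent-only control wells' mean plus 3 SD, cut at about 15% in these data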;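 note: inhibitors lower well luminescence so higher value means more inhibition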
TTR act confirm = TTR transcription activators, retest, confirmation, cell-based, luminescence, SH-SY5Y, triplicate. AID 1117280, 2014. 1,100 tested, under 10 active. shares compounds with TTR transcr act. activation, % at 16.7 µM. SHSY5Y TTR promoter Gaussia luciferase; 100% = purified Lucia enzyme wells, no cells;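 active = mean activation above a set limit taken from the earlier primary screen, cut at about 11% in these data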
Hits are given with their value; . = inactive. Many of the other results were omitted from the sample, so hits are more common in it than they were.

SMILES	TTR transcr act	others
CCC1C(c2cc(OC)c(OC)c(OC)c2)c2cc3c(cc2OC1N1CCCC1)OCO3 (centres undefined)	.
O=C1CN=C(c2ccc(Br)cc2)c2c(sc3c2CCCC3)N1CCN1CCCCC1	.
COc1ccc2c3c1OC1C(=O)CC[C@@]4(O)[C@@H](C2)N(C)CC[C@]314 (some centres undefined)	.
O=C(Cc1ccccc1)OCCN1CCOCC1	.
c1cc(OCCN2CC2)ccn1	10	HuH7 TTR inh=.;TTR act confirm=.
c1cnc(OCCN2CC2)cn1	.
COc1ccc2c3c1OC1[C@H](O)CCC4[C@@H](C2)N(C)CC[C@]314 (some centres undefined)	.
COc1ccc2c(c1O)C13CCN(C)C(C2)C1CCC(=O)C3 (centres undefined)	24	HuH7 TTR inh=.;TTR act confirm=.
N#CC1=C(N)Oc2c(c(=O)oc3ccccc23)C1c1ccc([N+](=O)[O-])o1 (centres undefined)	.
c1ccc(CC(NCc2ccco2)c2ccccc2)cc1 (centres undefined)	.
